# Assay results from PubChem BioAssay (NCATS).
# Records with an inconclusive call do not appear. Active and inactive are the calls of the source. Calls follow the shape of the dose curve; as a rule, active = well fitted inhibition curve with a large enough effect; inconclusive = small, poorly fitted or top-dose-only effect; inactive = flat fitted curve, though single readings scatter.
# Test: qHTS profiling for inhibitors of Plasmodium falciparum proliferation (AID 504749); also: nearly all actives have a fitted effect of over 60% in size;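 as to activity, negative = inhibition: 0% = DMSO vehicle and full inhibition = artemisinin control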
# Details: P. falciparum in erythrocytes, SYBR Green DNA, 72 h; at 12.8 µM (top of the series); parasite line A
# Text: NIH National Institute of Allergy and Infectious Diseases [NIAID] NIH Chemical Genomics Center [NCGC] MLPCN Grant: None Assay Provider: Xinzhuan Su, NIAID NCGC Assay Overview: Plasmodium falciparum is a virulent malarial parasite that kills 1-2 million people worldwide each year. Transmitted by mosquitoes, the sporozoite form of the parasite enters the blood stream to infect hepatocytes, where they become merozoites that infect red blood cells (erythrocytes). Within erythrocytes, merozoites begin a […] cycle of growth and division, after which the parasite is released to infect new red blood cells. Gametocytes, which form within erythrocytes as well, circulate in the bloodstream and are ingested by the mosquito, thereby completing the life cycle. To profile malarial isolates for differential chemical responses and to identify inhibitors of malarial growth, an assay that measures P. falciparum growth and replication within erythrocytes was employed. This assay uses a DNA binding fluorescent dye (SYBR Green) to detect parasite DNA following cell lysis. Because mature erythrocytes lack DNA, only Plasmodium-derived DNA is detected.
# NCGC Assay Protocol Summary: The SYBR Green viability assay was adapted from a method described previously (Plouffe et al., 2008). For screening 3 ul culture medium was dispensed into 1536 well black clear bottom plates (Aurora Biotechnologies) using a Multidrop Combi (Thermo Fisher Scientific Inc.), 23 nL compounds in DMSO were added by a pin tool (Kalypsys), and 5 ul of erythrocytes infected with P. falciparum (0.3% parasitemia, 2.5% hematocrit final concentration) were added. The plates were incubated at 37 C in a humidified incubator in 5% CO2 for 72 h, and 2 ul lysis buffer (20 mM Tris HCl, 10 mM EDTA, 0.16% saponin, 1.6% triton X, 10X SYBR Green I supplied as 10,000X […] by Invitrogen) was added to each well. The plates were mixed for 25 sec with gentle shaking and incubated overnight at room temperature in the dark. The following morning, fluorescence intensity at 485(14) nm excitation and 535(25) nm emission wavelengths was measured on an EnVision (Perkin Elmer) plate reader. Plate reads were normalized relative to the control inhibitor (0.29 uM artemisinin) and vehicle (DMSO) wells present on each plate and then corrected by an algorithm using vehicle-only control plates at the beginning and end of the compound plate stack.
# Potency is read from the fitted curve at half-maximal effect.
row,SMILES,"activity, negative = inhibition"
1,O=C(O)c1ccccc1-c1c2cc(Br)c(=O)cc-2oc2[c]([Hg])c(O)c(Br)cc12,23.4% (inactive)

# Same assay, conditions: P. falciparum in erythrocytes, SYBR Green DNA, 72 h; at 12.8 µM (top of the series); parasite line B
row,SMILES,"activity, negative = inhibition"
1,O=C(O)c1ccccc1-c1c2cc(Br)c(=O)cc-2oc2[c]([Hg])c(O)c(Br)cc12,5.61% (inactive)

# Same assay, conditions: P. falciparum in erythrocytes, SYBR Green DNA, 72 h; at 28.7 µM (top of the series); parasite line A
row,SMILES,"activity, negative = inhibition"
1,CCN(CC)CCO[C@H]1CC[C@@]2(C)C(=CC[C@@H]3[C@H]2CC[C@]2(C)C(=O)CC[C@H]32)C1,-0.0219% (inactive)
2,C[N+](C)(C)CC(=O)[O-],11.4% (inactive)
3,CO[C@H]1[C@@H](O)CC(OC2[C@@H](O)CC(OC3[C@@H](O)C[C@H](OC4CC[C@@]5(C)C(CCC6C5CC(O)[C@]5(C)[C@H](C7=CC(=O)OC7)CCC65O)C4)O[C@@H]3C)O[C@@H]2C)O[C@@H]1C (stereo partly specified),-4.67% (inactive)
4,CCN1C[C@]2(COC)[C@H](O)C[C@H](OC)[C@]34C1C([C@H](OC)[C@H]23)[C@]1(OC(C)=O)C2[C@@H](OC(=O)c3ccccc3)C(O)(C[C@H]24)[C@@H](OC)[C@@H]1O,-2.64% (inactive)

# Same assay, conditions: P. falciparum in erythrocytes, SYBR Green DNA, 72 h; at 28.7 µM (top of the series); parasite line B
row,SMILES,"activity, negative = inhibition"
1,CCN(CC)CCO[C@H]1CC[C@@]2(C)C(=CC[C@@H]3[C@H]2CC[C@]2(C)C(=O)CC[C@H]32)C1,10.7% (inactive)
2,C[N+](C)(C)CC(=O)[O-],8.81% (inactive)
3,CO[C@H]1[C@@H](O)CC(OC2[C@@H](O)CC(OC3[C@@H](O)C[C@H](OC4CC[C@@]5(C)C(CCC6C5CC(O)[C@]5(C)[C@H](C7=CC(=O)OC7)CCC65O)C4)O[C@@H]3C)O[C@@H]2C)O[C@@H]1C (stereo partly specified),10.4% (inactive)
4,CCN1C[C@]2(COC)[C@H](O)C[C@H](OC)[C@]34C1C([C@H](OC)[C@H]23)[C@]1(OC(C)=O)C2[C@@H](OC(=O)c3ccccc3)C(O)(C[C@H]24)[C@@H](OC)[C@@H]1O,-26.7% (inactive)

# Same assay, conditions: P. falciparum in erythrocytes, SYBR Green DNA, 72 h; parasite line A
row,SMILES,Potency
1,Oc1cc[c]([Hg][Cl])cc1,7.94 µM (active)
2,CCCCCCCCCC[N+](C)(C)CCCCCCCCCC,5.01 µM (active)
3,CC(C)[C@@]1(NC(=O)[C@H]2CC3c4cccc5[nH]cc(c45)C[C@H]3N(C)C2)O[C@@]2(O)C3CCCN3C(=O)[C@@H](Cc3ccccc3)N2C1=O (stereo partly specified),6.31 µM (active)

# Same assay, conditions: P. falciparum in erythrocytes, SYBR Green DNA, 72 h; parasite line B
row,SMILES,Potency
1,Oc1cc[c]([Hg][Cl])cc1,10 µM (active)
2,CCCCCCCCCC[N+](C)(C)CCCCCCCCCC,6.31 µM (active)
3,CC(C)[C@@]1(NC(=O)[C@H]2CC3c4cccc5[nH]cc(c45)C[C@H]3N(C)C2)O[C@@]2(O)C3CCCN3C(=O)[C@@H](Cc3ccccc3)N2C1=O (stereo partly specified),5.01 µM (active)
